VDR inhibitor = Inhibitors of the vitamin D receptor (VDR): qHTS; Potency, µM, without a hit: max response, negative = inhibition, hits mostly inhibitors; VDR-SRC2-3 peptide fluorescence polarization, 2 h; Vitamin D3 receptor (Homo sapiens), P11473; 0.93% of 400,000 active; AID 504847, 2011; further: potency means the concentration at half of the fitted maximal effect; on the % scale 0 is the no-effect control and ±100 the full control effect
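Fluorescence polarization assay of small-molecule disruption of VDR binding to coregulator peptide SRC2-3. Compounds and controls pin-transferred, then read after 2 h incubation at ambient room temperature.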
KDM4E inh = qHTS Assay for Inhibitors of Human Jumonji Domain Containing 2E (JMJD2E) | Potency, µM (top dose mostly 57.1 µM), for the others: at the top dose activity change, negative = inhibition, usual class: inhibitors | AID 2147, 2009 | JMJD2E catalytic domain, FDH-coupled NADH fluorescence (FDH is formaldehyde dehydrogenase) | 1.6% of 230,000 active; active means well fitted inhibition curve with a large enough effect, not every such curve was filed as active; inconclusive means small, poorly fitted or top-dose-only effect, or another doubt; inactive means no such curve, though single readings can be large or run the other way;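 further: potency means the concentration at half of the fitted maximal effect; 0% = wells with enzyme and -100% = buffer wells without enzyme; nearly all actives have a fitted effect of over 50% in size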
Target sequence (B2RXH2 1-337 limits assumed): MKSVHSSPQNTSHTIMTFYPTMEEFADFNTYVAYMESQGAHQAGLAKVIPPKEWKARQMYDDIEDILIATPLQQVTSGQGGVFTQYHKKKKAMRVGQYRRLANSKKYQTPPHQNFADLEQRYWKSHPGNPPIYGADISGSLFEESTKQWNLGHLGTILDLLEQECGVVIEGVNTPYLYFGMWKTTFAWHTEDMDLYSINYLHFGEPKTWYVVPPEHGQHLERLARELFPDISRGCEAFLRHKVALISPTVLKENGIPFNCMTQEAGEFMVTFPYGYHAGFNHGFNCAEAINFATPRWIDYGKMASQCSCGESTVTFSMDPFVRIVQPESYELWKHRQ
HttQ103 aggreg = qHTS Multiplex Assay to Identify Dual Action Probes in a Cell Model of Huntington: Aggregate Formation (GFP); PC12 HttQ103-GFP aggregates, Acumen cytometry, 40 h; Potency, µM (series often up to 46.1 µM), for inactives: at the top dose activity change, negative = inhibition, most hits filed as inhibitors; 1.1% of 220,000 active; further: potency means the concentration at half of the fitted maximal effect; on the % scale 0 is the no-effect control and ±100 the full control effect; nearly all actives have a fitted effect of over 60% in size
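Using laser scanning cytometry, GFP-positive aggregates were counted after lysis of PC12 cells induced with 100 nM tebufenozide to express HTT exon 1 Q103–GFP. Compounds were tested in titration.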
HTT cytoprotect = qHTS Multiplex Assay to Identify Dual Action Probes in a Cell Model of Huntington: Cytoprotection (ATP); PC12 HTT-Q103 induced, cytoprotection, ATP luminescence, 40 h; AID 1471, 2008; Potency, µM (top dose mostly 56.4 µM), without a hit: cytoprotection (ATP increase), most hits filed as activators; 0.14% of 230,000 active; further: potency means the concentration at half of the fitted maximal effect; % of control where 0% means no effect; nearly all actives have a fitted effect of over 45% in size
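PC12 cells with ecdysone-inducible HTT exon 1 Q103-GFP, induced with 100 nM tebufenozide and co-treated with library compounds in a dose series (1536-well, 1500 cells/well). Cytoprotection read as ATP content by ATPlite luminescence.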
GoLoco inh red = qHTS Assay for Inhibitors of RGS12 GoLoco Motif Activity (Red Fluorophore) | Guanine nucleotide-binding protein G(i) subunit alpha-1 (Homo sapiens), P63096 | Gai1:RGS12 GoLoco peptide FP, rhodamine, 10 min | Potency, µM (titrated, usually from 61.6 µM), inactives show top-dose activity, negative = inhibition, hits mostly inhibitors | 0.44% of 230,000 active | AID 880, 2007; active means well fitted inhibition curve with a large enough effect, not every such curve was filed as active; inactive means no such curve, though single readings can be large or run the other way; further: potency means the concentration at half of the fitted maximal effect; on the % scale 0 is the no-effect control and ±100 the full control effect; nearly all actives have a fitted effect of over 30% in size
Target sequence (P63096 whole entry, looked up): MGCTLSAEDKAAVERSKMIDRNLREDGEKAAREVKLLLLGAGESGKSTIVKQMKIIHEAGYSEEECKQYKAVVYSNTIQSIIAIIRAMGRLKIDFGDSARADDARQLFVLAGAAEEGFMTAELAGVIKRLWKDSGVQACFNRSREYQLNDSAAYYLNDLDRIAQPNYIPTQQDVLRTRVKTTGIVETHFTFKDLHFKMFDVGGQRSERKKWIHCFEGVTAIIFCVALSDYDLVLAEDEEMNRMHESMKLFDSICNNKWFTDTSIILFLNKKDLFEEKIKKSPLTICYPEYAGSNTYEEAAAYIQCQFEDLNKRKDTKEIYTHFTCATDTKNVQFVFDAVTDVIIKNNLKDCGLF
Coupling enz = qHTS Assay for Inhibitors of Fructose-1,6-bisphosphate Aldolase from Giardia Lamblia: Coupling assay counterscreen; coupling enzyme system counterscreen, AmpLite Red fluorescence; activity change, negative = inhibition, % at 58.2 µM, hits read low; 0.67% of 290,000 active; in the data active means activity change below about -30%; further: on the % scale 0 is the no-effect control and ±100 the full control effect
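Compounds tested against the coupling enzymes alone at 57.5 uM final; readout was AmpLite Red fluorescence (525/598 nm) after 20 min at RT.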
VDR inh confirm = qHTS for Inhibitors of the vitamin D receptor (VDR): Hit Validation in Primary Screen. shares compounds with VDR inhibitor. VDR-coactivator inhibition assay, qHTS confirmation. Potency, µM, hits mostly inhibitors. 89% of 840 active. AID 602199, 2012; further: potency means the concentration at half of the fitted maximal effect
VDR FP = qHTS for Inhibitors of the vitamin D receptor (VDR): Hit Validation using a Fluorescein Assay | shares compounds with VDR inhibitor | VDR-coactivator binding, fluorescein fluorescence polarization | Potency, µM (doses to about 57.1 µM), without a hit: at the top dose activity change, negative = inhibition, usual class: inhibitors | 48% of 840 active | AID 602200, 2012; further: potency means the concentration at half of the fitted maximal effect
VDR bla reporter = qHTS for Inhibitors of the vitamin D receptor (VDR): Hit Validation using a Beta-Lactamase Assay; shares compounds with VDR inhibitor; Potency, µM (series often up to 46.1 µM), inactives show at the highest dose activity change, negative = inhibition, hits mostly inhibitors; VDR beta-lactamase reporter cells, FRET ratio; cells co-treated with VDR agonist LG190178; 23% of 840 active; further: potency means the concentration at half of the fitted maximal effect; on the % scale 0 is the no-effect control and ±100 the full control effect
VDR cytotox = qHTS for Inhibitors of the vitamin D receptor (VDR): Hit Validation using a Cytotoxicity Assay; 18% of 840 active; cytotoxicity counter-screen, cell viability, qHTS; AID 602204, 2012; shares compounds with VDR inhibitor; Potency, µM (series often up to 48.3 µM), inactives show top-dose activity change, negative = cytotoxicity, usual class: cytotoxic;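 further: potency means the concentration at half of the fitted maximal effect; plate controls were DMSO for no effect and high-concentration cycloheximide for full effect; nearly all actives have a fitted effect of over 75% in size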
The depositor's hits bear a star; ? = inconclusive; . = no result given; [ ] = remark or other dose. Most compounds without a hit are left out; they make up all but 2.3% or so of the library. Unless noted, the call rests on the fitted dose curve; in most records, active means well fitted curve in the direction sought with a large enough effect; inconclusive means small, poorly fitted or top-dose-only effect, or another doubt; inactive means no such curve, though single readings can be large; an effect the other way counts as inactive or inconclusive.

SMILES	VDR inhibitor	KDM4E inh	HttQ103 aggreg	HTT cytoprotect	GoLoco inh red	Coupling enz	VDR inh confirm	VDR FP	VDR bla reporter	VDR cytotox
CCC(=O)OCCNc1cc(Sc2nccn2C)c2nonc2c1[N+](=O)[O-]	31.6µM*	1.4%	7.08µM*	-96.3%[10 µM]	-6.2%	-0.9	21.2*	?	?	14.6µM*
O=C(Nc1cccc(S(=O)(=O)Nc2ccccc2F)c1)c1ccc2ccccc2n1	15.8µM*	-11.9%	-13.8%	23.1%[10 µM]	-29.2%	-3.7	3.77*	?	-18.9%	-38.5%
CC(=O)Nc1ccc(C2=NNC(=Nc3cccc(S(=O)(=O)N(C)C)c3)SC2)cc1	?	?	-12.2%[9.22 µM]	?	29.7%	-2.7	12.6*	12.6µM*	?	?
O=C1C(=O)N(CNc2ccccn2)c2ccccc21	6.9%	-0.1%	1.9%	-75.0%	13.5%	.	.	.	.	.
CS(=O)(=O)c1ccc(S(=O)CC(=O)Oc2ccc(Cl)cc2)c([N+](=O)[O-])c1 (stereo unspecified)	3.55µM*	3.16µM*	-1.8%	?	-0.8%	-26.7	2.51*	1.58µM*	18.4µM*	?
O=C(/C(=C/c1ccncc1)n1ccnc1)c1ccc(Cl)cc1Cl	79.4µM*	-0.7%	-7.1%[9.22 µM]	4.9%[10 µM]	8.5%	-1.8	12.6*	12.6µM*	-20.2%	-7.2%
COc1ccc(S(=O)(=O)N2CCN(c3nc(-c4ccccc4)nc4ccccc34)CC2)cc1	-9.4%	.	.	.	.	.	.	.	.	.
CCOc1ccc(/C=C/C(=O)c2c(O)cc(C)oc2=O)cc1	?	.	.	.	.	1.9	15.8*	25.1µM*	?	11.9µM*
O=C(/C=C/c1ccccc1Cl)c1cccnc1	44.7µM*	-3.0%	-4.1%	-14.7%	20.4%	0.0	6.7*	?	?	?
COc1ccc(Nc2ccnc3ccccc23)cc1	-1.3%	1.2%	?	1.7%	12.0%	-1.2	.	.	.	.
CC(C(=O)Nc1ccc(C#N)cc1)N1CCN(C(=O)C2CC2)CC1 (stereo unspecified)	-6.9%	.	.	.	.	.	.	.	.	.
CCOc1ccc(OCc2ccc(C(=O)O)o2)cc1	-9.1%	-9.7%	-7.0%	-11.0%[10 µM]	0.8%	8.1	.	.	.	.
O=S(=O)(/N=C(\Sc1ccc(Cl)cc1)c1ccccc1)c1ccccc1	?	?	33.0%	10.2%	4.8%	3.3	7.08*	22.4µM*	1.7%	-2.1%
COc1ccc(CN2CCN(CCCc3ccccc3)C(CCO)C2)c(OC)c1 (stereo unspecified)	4.3%	.	.	.	.	1.5	.	.	.	.
O=[N+]([O-])c1ccc(/C=C2\CCC(C3=CCCC3)=C2N2CCOCC2)cc1	?	?	?	.	-8.7%	4.1	?	?	?	-2.3%
COc1ccc(C(=O)/C=C/C(=O)N(CC(=O)NC2CCCCC2)Cc2ccccc2)c(O)c1	28.2µM*	-0.8%	?	-59.1%[10 µM]	-12.7%	0.9	11.9*	?	13µM*	?
COc1ccc(NC(=O)c2cccc(C(=O)Nc3ccc(OC)cc3)n2)cc1	.	?	1.8%	-8.3%	-2.3%	2.7	.	.	.	.
COc1ccccc1CNc1cc(-c2ccoc2)ncn1	15.8µM*	.	.	?	20.0%	-3.5	?	-5.0%	4.8%	9.7%
CCOC(=O)c1c(C)[nH]c(C)c1S(=O)(=O)N1CCC(C(=O)NCc2cccc(C)c2)CC1	-1.4%	.	.	.	.	.	.	.	.	.
CCOC(=O)N1CCN(C(=O)CCCn2nnnc2CN2CCC(C)CC2)CC1	-7.3%	.	.	.	.	-9.1	.	.	.	.
Cc1ccc(-c2ccc(/C=C3\C(=O)ON=C3c3ccccc3)o2)c([N+](=O)[O-])c1	28.2µM*	-3.5%	-16.1%	-34.5%	13.6%	-1.0	3.77*	?	18.4µM*	13µM*
Cc1cc(C(Br)(Br)Br)nc2ccccc12	.	.	.	.	.	.	14.1*	14.1µM*	13µM*	16.8µM*
Cc1cc(NC(=O)COC(=O)[C@@H](NS(=O)(=O)c2ccc(Br)cc2)C(C)C)no1	8.4%	-4.3%	17.3%[9.22 µM]	14.9%[10 µM]	11.7%	2.8	.	.	.	.
Cc1cc(N2CCOCC2)ccc1/C=C\[N+](=O)[O-]	28.2µM*	-2.8%	-20.4%	.	20.0%	2.4	6.7*	43.0%	?	16.4µM*
COc1ccc(Br)cc1CNC(=O)CCCn1c(=O)c2cccn2c2ccccc21	0.6%	.	.	.	.	.	.	.	.	.
SMILES	VDR inhibitor	KDM4E inh	HttQ103 aggreg	HTT cytoprotect	GoLoco inh red	Coupling enz	VDR inh confirm	VDR FP	VDR bla reporter	VDR cytotox
COc1ccccc1-c1nn2c(-c3ccccc3Cl)nnc2s1	.	-1.1%	9.3%	-17.6%	4.7%	1.5	.	.	.	.
CCOc1ccc(/C=C/C(=O)c2c(O)c3ccccc3oc2=O)cc1	8.91µM*	?	31.3%	0.7%	6.7%	7.4	8.44*	171.0%	-19.3%	?
CCOCCOC(=O)c1[nH]c2c(c1C)C(=O)CC(c1ccccc1)C2 (stereo unspecified)	-7.4%	.	.	.	.	0.1	.	.	.	.
COc1cccc(NC(=O)CSc2nc3ccccc3c(=O)n2CCCC(=O)NCCCN2CCOCC2)c1	4.3%	-17.4%	-20.5%	-46.4%	4.5%	2.8	.	.	.	.
COc1ccc(CN2[C@@H](CC(C)=O)c3ccc(/C=C/C(C)=O)cc3S2(=O)=O)cc1	79.4µM*	.	.	.	.	.	5.01*	?	?	?
Cc1cc2c(cc1C)C(c1ccccc1OC(C)C)CC(=O)N2 (stereo unspecified)	-21.4%	.	.	.	.	-10.5	.	.	.	.
CNc1c([N+](=O)[O-])ncn1C	1.3%	3.2%	-2.4%[9.22 µM]	6.4%	-13.9%	0.0	.	.	.	.

Screening data: PubChem BioAssay, National Center for Advancing Translational Sciences (NCATS)
